The assay relates to Imidazoline I2 Central. Put plainly: off-target binding and CYP450 inhibition panel, profiling panel, selectivity assay for S1P4 antagonist project, biochemical, Ricerca HitProfilingScreen (AID 489017). The following applies: Ricerca receptor/enzyme binding panel plus CYP450, at 10 µM, hits give high values.

Values without a mark were called inactive. No rule for the calls is given here.

As a reminder, the inhibition is the relative decrease from the control value, in per cent.

For the molecule `CCc1cccc(CC)c1NC(=O)c1ccc(-c2cc(Cl)ccc2Cl)o1`, the inhibition is 8%.

The values above are taken from PubChem BioAssay AID489017 (The Scripps Research Institute Molecular Screening Center, 2010).
